UCHL1 block – blocks human UCHL1 ubiquitin-rhodamine cleavage; P09936; purified UCHL1, Ub-rhodamine cleavage fluorescence; inhibition, % at 20 µM; 0.2% of 47,000 active
USP10 block – blocks human USP10 ubiquitin-rhodamine cleavage | AID 1645856 | Q14694 | 1.1% of 47,000 active | inhibition, % at 20 µM | purified USP10, Ub-rhodamine fluorescence, 60 min
USP8 inh – human USP8 deubiquitinase inhibition; P40818; 4.2% of 47,000 active; inhibition, % at 20 µM; purified USP8, Ub-rhodamine cleavage fluorescence, 30 min
Target sequence (P40818 whole entry, looked up): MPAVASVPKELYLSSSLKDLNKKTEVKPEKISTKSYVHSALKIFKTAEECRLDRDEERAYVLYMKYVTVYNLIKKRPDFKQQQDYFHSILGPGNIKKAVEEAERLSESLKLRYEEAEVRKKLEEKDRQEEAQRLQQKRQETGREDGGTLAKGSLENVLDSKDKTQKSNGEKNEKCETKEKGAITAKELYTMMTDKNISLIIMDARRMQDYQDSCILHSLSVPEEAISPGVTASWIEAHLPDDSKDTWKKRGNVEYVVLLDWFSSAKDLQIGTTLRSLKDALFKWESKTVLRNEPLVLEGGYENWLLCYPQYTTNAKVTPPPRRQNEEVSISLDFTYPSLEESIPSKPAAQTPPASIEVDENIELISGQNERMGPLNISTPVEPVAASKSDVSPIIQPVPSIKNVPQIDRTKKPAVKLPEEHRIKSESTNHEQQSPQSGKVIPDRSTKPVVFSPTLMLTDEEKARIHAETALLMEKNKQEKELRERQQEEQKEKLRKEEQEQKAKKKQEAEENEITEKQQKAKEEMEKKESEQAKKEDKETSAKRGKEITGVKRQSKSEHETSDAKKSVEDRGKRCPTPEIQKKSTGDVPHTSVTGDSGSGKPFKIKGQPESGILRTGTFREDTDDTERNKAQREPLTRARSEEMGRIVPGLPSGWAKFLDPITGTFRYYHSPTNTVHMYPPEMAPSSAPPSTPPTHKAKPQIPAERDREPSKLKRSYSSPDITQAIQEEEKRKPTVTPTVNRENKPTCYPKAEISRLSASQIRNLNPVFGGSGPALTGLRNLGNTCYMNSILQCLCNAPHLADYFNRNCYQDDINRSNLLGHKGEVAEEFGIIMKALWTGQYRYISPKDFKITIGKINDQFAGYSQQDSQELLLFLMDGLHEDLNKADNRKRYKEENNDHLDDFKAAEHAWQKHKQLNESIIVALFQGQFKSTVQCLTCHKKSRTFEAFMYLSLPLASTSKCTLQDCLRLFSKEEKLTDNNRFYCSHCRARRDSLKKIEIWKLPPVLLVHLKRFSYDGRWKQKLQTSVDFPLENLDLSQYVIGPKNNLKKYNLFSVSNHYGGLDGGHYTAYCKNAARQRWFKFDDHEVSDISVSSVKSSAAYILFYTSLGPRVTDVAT
USP7 block – human USP7 deubiquitinase inhibition | Q93009 | purified USP7, Ub-rhodamine cleavage fluorescence | inhibition, % at 20 µM | 0.3% of 47,000 active | AID 1645854
Active calls of the source: *. Only some compounds are listed: those with a hit (about 4.6% of all), similar ones and a draw of the others. Cut-off read from the data, not from the text of the source: active = inhibition above about 30%; inactive = the rest.

SMILES	UCHL1 block	USP10 block	USP8 inh	USP7 block
CCN1CCc2c(cccc2-n2nnc(C(=O)NCC3CCCCC3)c2C)C1	-0.9	-7.9	-1.1	-7.5
O=C(NC1CCCC1)N1C[C@H]2C[C@H]3[C@](C1)(CN(Cc1ccncc1)S3(=O)=O)O2	1.7	5.0	7.9	9.0
O=C(NCc1ccco1)c1ccc(Cn2c(=O)c3sccc3n(Cc3cc(=O)n4ccccc4n3)c2=O)cc1	9.2	12.6	67.8*	4.3
CC(C)(C)n1ncc2c(=O)n(CC(=O)N3CCCc4ccccc43)cnc21	-1.7	-5.9	3.3	44.9*
O=C(c1cscn1)N1CCC2(CC1)CC1(CO2)Nc2ccccc2-n2cccc21 (configuration not stated)	-1.6	5.2	94.2*	-3.7
COc1ccc(CCNc2c(-c3ccccc3O)nc3cnccn23)cc1OC	-11.3	-7.7	-172.7	-14.8
CC1CCc2c(sc3nc(CN4CCOCC4)nc(Nc4ccc(C(C)(C)C)cc4)c23)C1 (configuration not stated)	7.4	3.3	31.2*	8.2
Cc1cc2ncc(-c3ccsc3)c(N)n2n1	-0.6	1.9	2.2	-30.2
C=C1O[C@](CO)(n2cnc3c(N)ncnc32)[C@@H](O)[C@H]1O	-2.6	-4.6	-1.5	-4.3
COc1cc(OC)cc(C(=O)NC(C(=O)OCC(=O)c2c(-c3ccccc3)n(C)c3ccccc23)C(C)C)c1 (configuration not stated)	-3.9	-9.6	13.5	3.6
NCCNC(=O)N1CCC2(CC1)OC(=O)N(Cc1ccccc1)c1ccccc12	-1.4	-0.5	-11.3	-82.8
Cc1cc(F)ccc1NC(=O)c1cn(-c2cc(N3CCCC3)ncn2)cn1	-11.0	-4.0	-45.5	-8.3
CC1=C(C(=O)Nc2ccc(C)cc2C)C(c2ccccn2)n2ncnc2N1 (configuration not stated)	-1.6	3.1	-9.3	1.4
CCOC(=O)c1noc2nc(C)nc(NCC3CCN(Cc4ccc(F)cc4)CC3)c12	0.5	-3.6	6.5	3.3
COc1cccc(NC(=O)Cn2c(COc3ccccc3)nc3ccccc32)c1	0.6	5.9	15.1	5.6
Cc1ccc2nc(N3C(=O)c4oc5ccccc5c(=O)c4C3c3ccc(C)o3)sc2c1 (configuration not stated)	-1.6	6.6	9.9	3.6
CS(=O)(=O)c1cccc(-c2nnc(NC(=O)c3ccc(Cc4ccccc4)cc3)o2)c1	7.9	40.7*	34.9*	12.3
CCN1CCc2nc(-c3ccc(F)cc3)n(CC(=O)N(CC)c3ccccc3)c(=O)c2C1	-0.8	-3.3	47.5*	0.0
COc1ccc(Cl)cc1NC(=O)Cn1c(=O)n(CCC(=O)NC2CCCC2)c(=O)c2ccccc21	2.2	42.9*	24.3	-7.2
Cc1[nH]c2ccccc2c1CCNC(=O)c1cc2cc(Cl)ccc2oc1=O	5.1	-3.2	56.0*	0.2
COc1ccc(NC(=O)Cn2c(=O)n(CCC(=O)NC3CCCC3)c(=O)c3ccccc32)cc1Cl	0.8	0.2	-5.5	-1.7
Cn1c(=O)n([C@@H](Cc2ccccc2)C(=O)N[C@@H](C(=O)O)c2ccc(O)cc2)c(=O)c2ccccc21	8.5	11.0	75.1*	3.8
O=C1CC(O)C(O)c2cccc(O)c21 (configuration not stated)	16.6	12.5	76.5*	-41.6
CCOc1cc2c(cc1OCC)C(c1ccc(Cl)cc1)N(c1ccc(C(=O)O)cc1)C(=O)C2 (configuration not stated)	1.4	7.0	23.1	-0.4
CS(=O)(=O)c1ccc(C(=O)N(CCc2ccccc2)C2CCN(CCc3ccc(Cl)cc3)CC2)cc1	-6.1	-10.7	-23.3	-6.2
SMILES	UCHL1 block	USP10 block	USP8 inh	USP7 block
CC1Cc2ccccc2N1S(=O)(=O)c1cccc(C(=O)NCc2ccc3c(c2)OCO3)c1 (configuration not stated)	3.4	9.8	38.6*	7.5
O=C(Cc1ccccc1)NCC(=O)N1CCC2(CC1)NCCc1[nH]cnc12	-1.8	-6.1	17.8	-1.1
CC(=O)Nc1cccc(NC(=O)CSc2ccc(-c3ccc4c(c3)OCO4)nn2)c1	-2.0	18.8	33.2*	4.5
Cc1cccc(NC(=O)c2cc(-c3ccc(C)c(C)c3O)n[nH]2)c1	6.1	25.8	80.8*	16.3
O=C(Cn1cnc(-c2noc(-c3ccc(F)cc3)n2)c1)Nc1ccccc1F	7.5	25.9	66.7*	14.5
CC(C)Cn1c(=O)c2nscc2n(CC(=O)Nc2ccccc2)c1=O	14.8	-9.1	62.7*	-42.3
O=C(Cc1ccc(-n2c(=O)c3ccccc3n(CC(=O)Nc3ccc(F)cc3F)c2=O)cc1)NCc1ccco1	-4.0	-7.9	15.1	-2.3
O=C(/C=C/c1ccccc1Cl)NCc1nnc2c(C(F)(F)F)cc(Cl)cn12	-1.6	-6.5	-19.9	-24.2
CC1CCN(S(=O)(=O)c2ccc(C(=O)Nc3ccc(S(N)(=O)=O)cc3)cc2)CC1	0.3	-0.1	13.3	1.1
Cc1noc(C)c1-c1ccc(S(=O)(=O)Nc2ccc(C#N)cc2)cc1	1.5	7.9	31.4*	0.9
Cc1ccc(C(=O)Nc2ccc(Cl)cn2)c(C)c1	3.2	1.5	-110.6	2.3
O=C(COC(=O)c1ccccc1NS(=O)(=O)c1ccc2c(c1)OCCO2)c1ccc([N+](=O)[O-])cc1	-1.4	15.5	-131.6	5.5
COc1ccc(CC(=O)Nc2nc(-c3ccco3)c(-c3ccco3)s2)cc1	-93.9	-12.9	73.2*	-139.8
Cc1ccc(C2C3=C(NCCN=C3c3ccccc3)C(=O)N2c2ccccc2)cc1 (configuration not stated)	0.1	-4.8	6.7	-14.4
CC(=O)c1c(C)oc2c1cc(OC(=O)c1ccccc1)c1ccccc12	7.9	2.3	12.7	7.8
O=C(O)c1c(CNC2CCCC2)c2ccccc2n1Cc1ccccc1F	-5.8	-2.6	-1.1	-59.5
Cc1cc(C)nc(NC(=O)c2ccco2)n1	1.3	1.7	14.8	2.0
Cc1cccc(C)c1NC(=O)Cn1c(=O)n(CCCCC(=O)NCc2ccc3c(c2)OCO3)c(=O)c2ccccc21	4.2	54.3*	68.9*	16.7
Cn1cc(S(=O)(=O)Nc2ncn(Cc3cccc(Cl)c3)n2)cn1	0.0	-2.2	0.0	2.7
CCOC(=O)c1ccc(NC(=O)Cn2c(=O)n(CC(=O)NCc3ccco3)c(=O)c3ccccc32)cc1	0.5	35.1*	10.9	-3.1
O=C(CCc1ccccc1)Nc1cc(F)c2nc(N3CCOCC3)ccc2c1	-2.4	-2.4	45.8*	-5.1
CCOc1ccc(NC(=O)COc2ccccc2OC)c2cccnc12	-0.6	1.9	32.8*	0.2
O=C(CCCn1c(=O)c2ccccc2n(CC(=O)NCc2ccccc2Cl)c1=O)NCc1ccc2c(c1)OCO2	6.1	56.7*	72.5*	27.4
O=C(c1cc(-c2ccc(Cl)cc2)n[nH]1)N1CCN(c2ccccn2)CC1	15.1	23.2	65.6*	28.6
O=C(Nc1ncc(Cc2ccccc2Cl)s1)c1ccc(OCc2ccccc2)cc1	3.5	4.6	-0.2	-13.1
CCOC(=O)c1ccc(NC(=O)Cn2c(=O)n(-c3ccc(CC(=O)NCc4ccco4)cc3)c(=O)c3ccccc32)cc1	-0.4	33.3*	58.3*	8.8
C1=CCC(CN(CCCn2ccnc2)Cc2cnc[nH]2)CC1 (configuration not stated)	-2.3	0.0	32.4*	-1.4
COc1ccc(CNc2nc3c(c(=O)n2C)CCN(C(=O)c2ccccc2OC)C3)cc1	-0.9	-3.3	-2.8	1.1
Cc1ccc2[nH]c(=O)c(-c3nc4ccc(C)cn4c3NCc3ccc(F)cc3)cc2c1	13.3	46.6*	77.6*	50.7*
